Experimental data taken from PubChem BioAssay AID485344 (National Center for Advancing Translational Sciences (NCATS), 2010).
Screen size: about 340,000 compounds; about 6,900 (2%) were called active. Cut-off read from the data, not from the text of the source: active = inhibition above about 30%; inactive = below that, where a call was filed. Only a selection was taken, and actives are over-represented in it overall.

target: D(2) dopamine receptor (Homo sapiens) (UniProt P14416); assay: HTS Assay for Allosteric Antagonists of the Human D2 Dopamine Receptor: Primary Screen for Antagonists; conditions: HEK293 TREx D2 cells, calcium flux, dopamine EC80; at 10 µM; hits give high values; note: 0% is about no effect
Summary of the method: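 Cells plated overnight at 30 C with tetracycline; no-wash calcium dye, 30–90 min RT; 10 s baseline; compound pinned; 180 s read; EC80 dopamine added; another 180 s read.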

D(2) dopamine receptor (Homo sapiens), sequence (P14416 whole entry, looked up): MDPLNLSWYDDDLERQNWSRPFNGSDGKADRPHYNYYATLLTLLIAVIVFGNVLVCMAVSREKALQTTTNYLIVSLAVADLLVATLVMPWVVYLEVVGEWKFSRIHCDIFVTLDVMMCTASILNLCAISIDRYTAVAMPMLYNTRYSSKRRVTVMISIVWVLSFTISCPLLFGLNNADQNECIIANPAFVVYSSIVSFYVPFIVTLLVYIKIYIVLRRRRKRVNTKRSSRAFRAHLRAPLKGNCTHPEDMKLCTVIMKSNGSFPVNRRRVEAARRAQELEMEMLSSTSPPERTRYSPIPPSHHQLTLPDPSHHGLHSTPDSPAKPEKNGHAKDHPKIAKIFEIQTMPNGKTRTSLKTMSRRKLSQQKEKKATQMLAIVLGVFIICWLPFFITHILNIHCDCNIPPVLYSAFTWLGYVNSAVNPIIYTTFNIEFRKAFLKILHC

Row | Structure (SMILES) | inhibition
1 | C[C@@H](NC(=O)c1nc[nH]c1C(=O)N1CCN(C(=O)OC(C)(C)C)CC1)c1ccccc1 | 4.62% (inactive)
2 | CCOC(=O)c1c(C)[nH]c(C2=NNC(=NC(C)COC)SC2)c1C (stereo not drawn) | 36% (active)
3 | Cc1ccc(COC(=O)CN2C(=O)NC3(CCCC3)C2=O)cc1 | -1.94% (inactive)
4 | Cc1cccc(NC(=O)CN2CCN(CC(=O)NCC3(N4CCCCC4)CCCCC3)CC2)c1C | 6.75% (inactive)
5 | COc1ccc(CN2CCC(c3nc4ccc(Cl)cc4[nH]3)CC2)cc1 | 59.7% (active)
6 | Cc1ccc(NC(=O)CC2S/C(=N/N=C3\CCCc4ccccc43)NC2=O)cc1 (stereo not drawn) | -3.76% (inactive)
7 | Cc1nn(-c2ccccc2)c(Cl)c1C(=O)Nc1ccccc1 | -28.3% (inactive)
8 | Cn1c(-c2ccc(F)cc2)cc2onc(-c3ccccc3Cl)c2c1=O | 8.07% (inactive)
9 | CN(C(=O)COC(=O)c1cc(=O)[nH]c2ccccc12)C1CCCCC1 | 6.97% (inactive)
10 | O=C(CCC(=O)c1cccs1)NC1CCCCCC1 | -3.48% (inactive)
11 | CCNc1c(NS(=O)(=O)c2ccc(C3CCCCC3)cc2)c(=O)oc2ccccc12 | 16.7% (inactive)
12 | Cc1occc1-c1nnc(SCC(=O)NC2CCCCC2)o1 | 6.65% (inactive)
13 | COc1ccc(CC2c3cc(OC)c(OC)cc3CC[N+]2(C)CCC(=O)OCCCCCOC(=O)CC[N+]2(C)CCc3cc(OC)c(OC)cc3C2Cc2ccc(OC)c(OC)c2)cc1OC (stereo not drawn) | 2.9% (inactive)
14 | Cc1ccc(NC(=S)N(CCN(C)C)Cc2cccs2)cc1C | 12.4% (inactive)
15 | COc1ccccc1NC(=O)CSc1nnc(C)n1CC1CCCO1 (stereo not drawn) | -14.5% (inactive)
16 | Cc1ccc(CNC(=O)c2cc(-c3ccccc3C)n(CC3CC(c4cccc([N+](=O)[O-])c4)=NO3)n2)cc1 (stereo not drawn) | 6.93% (inactive)
17 | COc1ccc(C2C(C#N)=C(N)Oc3n[nH]c(C)c32)cc1CN1CCN(c2ccc(F)cc2)CC1 (stereo not drawn) | 53.9% (active)
18 | COc1ccc(OC)c(CNC(=O)C2CCCN(c3nc4ccccc4o3)C2)c1 (stereo not drawn) | -3% (inactive)
19 | O=C(NC1CCCCC1)c1ccc(-c2ccc(Cl)cc2)o1 | 17.9% (inactive)
20 | CN(C)CCCN1C(=O)CSC1c1ccc([N+](=O)[O-])cc1 (stereo not drawn) | 34% (active)

Row | Structure (SMILES) | inhibition
21 | COc1cccc(-c2nn(C)c3sc(C(=O)N4CCN(c5ccccc5)CC4)cc23)c1 | -14.9% (inactive)
22 | Cc1ccc(C)c(NS(=O)(=O)c2ccc(OCC(=O)NCc3cccnc3)cc2)c1 | 42.3% (active)
23 | Cc1c(Cl)cccc1NC(=S)NCc1ccc2c(c1)OCO2 | -3.97% (inactive)
24 | CC1Cc2ccccc2N1C1=CC(=O)CC(C)(C)C1 (stereo not drawn) | 3.51% (inactive)
25 | CCS(=O)(=O)Nc1cccc(-c2cc(-c3ccccc3)c3cc(C)ccc3n2)c1 | 30.3% (active)
26 | C[C@@H]1NC(=O)[C@@]2(C)[C@@H](c3ccccc3)[C@H]3COc4ccccc4[C@@H]3N2C1=O | -7.78% (inactive)
27 | Cc1cc(C)nc(SCC(=O)N(C)C)n1 | 7.94% (inactive)
28 | O=C(NNC(=S)Nc1ccc(Br)cc1Cl)c1ccco1 | 0.194% (inactive)
29 | CC1CN(c2nc(Nc3ccccc3)nc(N)c2[N+](=O)[O-])CC(C)O1 (stereo not drawn) | 13.4% (inactive)
30 | CC(C)CCN1CCN(C/C=C/c2ccco2)CC1CCO (stereo not drawn) | -9.65% (inactive)
31 | COc1cccc(CNC(=O)Cc2csc(Nc3nc(=S)[nH]c4ccccc34)n2)c1 | -15.6% (inactive)
32 | Cc1cccc(Nc2nnc(SCC(=O)c3c(N)n(C4CC4)c(=O)[nH]c3=O)s2)c1C | -24.6% (inactive)
33 | COC(=O)C1CCN(C(=O)c2cc(=O)[nH]c3ccccc23)CC1 | 17.7% (inactive)
34 | Cc1n[nH]c(=O)c2c(NC(=O)CSc3cc(Cl)ccc3Cl)oc(C)c12 | 10% (inactive)
35 | COc1ccccc1N1CCN(Cc2cc(OC)c3c(c2)OCO3)CC1 | 85.7% (active)
36 | CCc1ccccc1NC(=S)N(CCN1CCCCCC1)Cc1ccco1 | -0.524% (inactive)
37 | O=C(COC(=O)c1cc(=O)[nH]c2ccccc12)NCc1cccc(Cl)c1 | -19.7% (inactive)
38 | COc1ccc(NC(=S)Nc2ccccc2Cl)cn1 | 40.5% (active)
39 | Cn1nnnc1SCC(=O)Nc1nc2ccccc2s1 | 5.01% (inactive)
40 | O=C(Nc1ccc(-n2cccn2)cc1)C1CCN(Cc2ccsc2)CC1 | 0.479% (inactive)

Row | Structure (SMILES) | inhibition
41 | O=C(NCc1ccncc1)c1cccc(NS(=O)(=O)c2ccc(F)c(F)c2)c1 | 26.4% (inactive)
42 | O=C(Cn1nnc(-c2ccccc2)n1)NC(=O)NC1CCCC1 | -8.79% (inactive)
43 | CCOC(=O)Cn1c(CN(Cc2ccccc2)Cc2ccccc2)nc2c1c(=O)[nH]c(=O)n2C | -7.46% (inactive)
44 | CS(=O)(=O)c1ccc(Cl)c(NC(=O)COC(=O)c2ncc(Cl)c(Cl)c2Cl)c1 | -16.5% (inactive)
45 | Cn1c(N)c(C(=O)COC(=O)/C=C/c2cccc(C(F)(F)F)c2)c(=O)n(C)c1=O | -16.8% (inactive)
46 | CCCCc1ccc(NC(=O)CN2C(=O)NC(Cc3ccccc3)C2=O)cc1 (stereo not drawn) | 16.7% (inactive)
47 | O=C(CNC(=O)c1ccc2ccccc2c1)Nc1ncccc1O | 6.52% (inactive)
48 | OC(COCC1COc2ccccc2O1)CN1CCN(c2ccc(F)cc2)CC1 (stereo not drawn) | 2.02% (inactive)
49 | O=C(Nc1ccc2c(c1)OCCO2)C1CCCC1 | 3.86% (inactive)
50 | COC(=O)Cc1[nH]n(-c2nc3ccccc3s2)c(=O)c1C(C)=Nc1ccc(OC)cc1 | 12.5% (inactive)
51 | CC(=C/c1ccccc1)/C=N/NC(=O)c1cc(C)oc1C | 36.9% (active)
52 | COc1ccc(N2CCN(Cc3nnc(-c4ccccc4)o3)CC2)cc1 | 9.11% (inactive)
53 | COc1ccc(CNC(=O)C(C)NCc2ccccc2Cl)cc1 (stereo not drawn) | 2.26% (inactive)
54 | Cc1c(NC(=O)CN2C(=O)C(=O)N(Cc3ccccc3)C2=O)c(=O)n(-c2ccccc2)n1C | -13.5% (inactive)
55 | COC(=O)Cc1cc(=O)n(-c2nc3ccccc3s2)[nH]1 | 36.2% (active)
56 | COc1cc(OC)c(N2CC(C(=O)Nc3cc(Cl)ccc3N3CCOCC3)CC2=O)cc1Cl (stereo not drawn) | -13.1% (inactive)
57 | CN(C)CCN(C(=O)CN1C(=O)c2ccccc2C1=O)c1nc2cc3c(cc2s1)OCCO3 | 12.4% (inactive)
58 | COc1ccc(S(=O)(=O)N2CCOCC2)cc1NC(=O)Cc1coc2cc(C)ccc12 | -8.41% (inactive)
